Tests used:
[1] = molecular target: T1, ETS1 (UniProt P14921); test: ETS1 binding intensity (PBM fluorescence), ETS1 alone (arbitrary fluorescence units); higher = stronger binding; conditions: ETS1 concentration 1 nM; RUNX1 concentration 0 nM
T1 sequence: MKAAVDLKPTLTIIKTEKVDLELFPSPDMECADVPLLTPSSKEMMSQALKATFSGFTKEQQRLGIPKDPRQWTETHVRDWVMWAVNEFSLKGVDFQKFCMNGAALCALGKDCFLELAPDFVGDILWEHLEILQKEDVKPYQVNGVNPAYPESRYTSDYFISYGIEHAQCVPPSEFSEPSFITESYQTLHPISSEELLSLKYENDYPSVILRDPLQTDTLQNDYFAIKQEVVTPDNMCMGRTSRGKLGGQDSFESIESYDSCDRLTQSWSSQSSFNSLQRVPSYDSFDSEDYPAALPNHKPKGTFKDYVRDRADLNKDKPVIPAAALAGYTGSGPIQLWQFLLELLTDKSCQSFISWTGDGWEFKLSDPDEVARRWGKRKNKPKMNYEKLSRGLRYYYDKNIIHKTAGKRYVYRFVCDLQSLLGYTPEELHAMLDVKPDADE

[2] = molecular target: RUNX1 (UniProt Q01196); test: RUNX1 binding intensity (PBM fluorescence), RUNX1 alone (arbitrary fluorescence units); higher = stronger binding; conditions: RUNX1 concentration 2 nM; ETS1 concentration 0 nM
RUNX1, sequence (Q01196 whole entry): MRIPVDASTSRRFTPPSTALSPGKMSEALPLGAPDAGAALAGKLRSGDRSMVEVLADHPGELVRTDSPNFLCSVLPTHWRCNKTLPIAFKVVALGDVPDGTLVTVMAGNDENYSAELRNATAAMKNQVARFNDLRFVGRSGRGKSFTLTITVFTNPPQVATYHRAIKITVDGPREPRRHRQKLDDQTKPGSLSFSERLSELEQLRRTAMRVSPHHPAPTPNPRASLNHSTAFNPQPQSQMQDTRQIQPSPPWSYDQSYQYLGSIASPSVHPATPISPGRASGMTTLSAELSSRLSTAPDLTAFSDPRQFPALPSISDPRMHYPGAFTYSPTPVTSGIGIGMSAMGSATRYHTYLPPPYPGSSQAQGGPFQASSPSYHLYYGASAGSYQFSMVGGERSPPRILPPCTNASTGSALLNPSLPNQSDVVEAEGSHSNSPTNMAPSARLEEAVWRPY
Description: (§1)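 Cooperative gcPBM on 36-bp genomic probes with neighbouring ETS1 and RUNX1 sites. Recombinant human RUNX1 (2 nM) was incubated alone or with ETS1 (25 nM) and detected with anti-RUNX1 antibody plus Alexa488 secondary. Values are medians over 4 replicate spots; the RUNX1+ETS1 data were normalised to the RUNX1-only data. The probes sit in constant array flanks that are not printed.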

[3] = molecular target: T1, ETS1; test: ETS1 binding intensity (PBM fluorescence) in presence of RUNX1, normalised to ETS1-only experiment (arbitrary fluorescence units); higher = stronger binding; conditions: ETS1 concentration 1 nM; RUNX1 concentration 25 nM
[4] = molecular target: RUNX1 (UniProt Q01196); test: RUNX1 binding intensity (PBM fluorescence) in presence of ETS1, normalised to RUNX1-only experiment (arbitrary fluorescence units); higher = stronger binding; conditions: RUNX1 concentration 2 nM; ETS1 concentration 25 nM
Description: as §1
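Wherever RUNX1 binding intensity (PBM fluorescence) in presence of ETS1, normalised to RUNX1-only experiment is given: Full-length recombinant human ETS1 or RUNX1 bound to double-stranded 36-bp genomic probes on microarrays, detected by protein-specific primary antibody and Alexa488 secondary, spot fluorescence as median of four replicate spots.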
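Wherever RUNX1 binding intensity (PBM fluorescence), RUNX1 alone is given: Full-length recombinant human RUNX1 bound to double-stranded 36-bp genomic probes on a high-density microarray, scored as Alexa488 fluorescence per spot via anti-RUNX1 antibody, median of four replicate spots.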

Sequence | ETS1 binding intensity [1] | RUNX1 binding intensity [2] | ETS1 binding intensity [3] | RUNX1 binding intensity [4]
GTAGAGACAGGAAATTATGTTGGTTTTCTTGCAGAA | 3530 | 724 | 3800 | 1310
GTTGGGAGGCGCACATCCGGCGGTTACCCGGTGCTT | 2360 | 785 | 3090 | 1560
ACTTACTTCCCGACGTCACAGCCACCGAAACCACAG | 468 | 1410 | 464 | 2090
GAACCACTTCCCTGAAACCATTTACCACATAAATCT | 383 | 1510 | 904 | 2470
CTACCGGAAATGCAGCACCACGTAAAATGCGGTCGG | 3650 | 912 | 15800 | 2050
CTGCGAGCTCAGAACGGAAACCACAGCAACTACCGT | 2170 | 1070 | 4260 | 1550
AACTAGGCTTTTCTTTCCTGTGGTCCTTAAGGAGGC | 461 | 929 | 329 | 1020
ACCACCCACTTCCCGCGCAGTTCCAAACCGCGACCA | 302 | 1590 | 795 | 5270
CACCTGCGGAAGTCACAGGGAAGCCACAGAGAGATG | 849 | 766 | 1160 | 1080
CGGGTTGGGCAGGAAGCAGCATGACCGCAGTGGGTC | 1740 | 959 | 17000 | 3250
AACCCGGAAGTGGACACGGAGCTCGGCTGCGGCTCC | 1750 | 705 | 2240 | 1530
CTAGCAGGAAACAGACAGACCCAGCCACAGAATCTC | 470 | 919 | 519 | 884
GGAACAGGAAAAGCCTCCGGCAGCCCCTGCGGGCGG | 539 | 719 | 941 | 920
AACAAAGAGAGAGGAAGTGGGTTGGGCGGGGGGGGT | 1880 | 1010 | 1990 | 1040
AGGAGTGTCACTTCCTCTTTCCTCACCACAGCCTCC | 1100 | 1040 | 1440 | 1890
GTATCACTTCCTGTTTTCCTCTGTGGCTTACTGCTG | 3310 | 1300 | 3330 | 3210
GTCGTCCCGGAAACCGGGATGCGGTTATCAGAGCGA | 1860 | 1000 | 7110 | 3180
GCACCCTTCCTGCTTCCCACAGTGTGGTATAAGAGG | 412 | 965 | 475 | 1560
GTGGGGCGGGCTTCCGGCGCTCCCACCGCGAGCCGA | 921 | 790 | 1050 | 1500
CAGAGAGAGGCCACATCCCTGTGGTCACACATACCC | 428 | 980 | 590 | 1030
GAAGCAGACAGGAAGTGGGTCTGAGCGGTGGAGGGA | 7670 | 690 | 8610 | 1910

Sequence | ETS1 binding intensity [1] | RUNX1 binding intensity [2] | ETS1 binding intensity [3] | RUNX1 binding intensity [4]
CCCACAGGAAATCCCCTGGTCTGTGGCGCCTCTGAT | 881 | 766 | 823 | 1110
AGCGTTTCCTGCCTGTCTGGGGCTGACAAACCACAA | 623 | 930 | 492 | 2120
AGGTACCAGGCCCGGAAACCACGGAAAGGGGAACTT | 3050 | 862 | 5500 | 1100
GAGTCTACAGCGGAAGCCACCACATGCCCCACCCCC | 4820 | 904 | 5330 | 1200
GTCTTACTTCCTGTCCCCGCCCACCGCGACTGTCTT | 2560 | 1740 | 3520 | 3600
GTTAGAGGAAGAGGAAGCGGTCAAGAGATCGTCACA | 956 | 766 | 1280 | 1810
CCAACAGTACCCTTCCTCCCTTAACCACAAGACTGA | 445 | 5500 | 2090 | 6290
AGCGGCCTGGGAGGAGGATGTGGTTACGTGGAGACC | 1120 | 996 | 15200 | 1510
AGACGGGACCGGAAGCCGGGCCGCAGGCGGCCGGGC | 5400 | 811 | 6650 | 1240
AGCCGCCACTTCCTGTCTCTGCGGGTGCATGCTCTT | 3730 | 863 | 5990 | 3580
TCTGTCGCACATCCGGTGTGAGCTGCGGGGCGGTGG | 7930 | 753 | 10600 | 1640
TTCAGAAAAAAAGGAAGTGGTAAATTCTTGCTGATT | 1890 | 775 | 3620 | 1500
AAACATCATAGGAAGTGGATTTTGTGGTGAGAGACA | 1160 | 870 | 3880 | 1130
CAGATTCAAGGAAGTGGTGGTGGTTTGGTGTCGTTG | 738 | 755 | 1370 | 907
CATAGGAAGTGCTCAGCTCTCCTCCACCGCAAGTTT | 452 | 806 | 2190 | 879
GGGGGAGTTTTCGGAAGCGCTAACCGCGTTGGGGCC | 365 | 860 | 874 | 954
AGGAGAACTTCCGCCCTTACTATATTACCGCCGGTA | 1180 | 737 | 1090 | 1520
CCCTCTCTTCTTCCTCCCCCACCACAAAAGTCACAG | 550 | 2440 | 641 | 2280
GGTTCGCGGCTTCCGGGACATTTGTACCGCAGGGGG | 960 | 759 | 2330 | 1510
GACTCCCTCAGCGGATGCGGGTGCTGCTGCTGCTGC | 1290 | 743 | 1400 | 1250
GTGTTTCCTCTTTGTTTTGGGGCTGTGGTTGCCACA | 414 | 1330 | 600 | 3180

Sequence | ETS1 binding intensity [1] | RUNX1 binding intensity [2] | ETS1 binding intensity [3] | RUNX1 binding intensity [4]
CGCCTCATTTCCTGTGCAACTGCGGTAAAAATAGGA | 1860 | 1630 | 5000 | 4630
AGGCCTCGCTTCCTCTCCTGACCACACCCTGCAGCT | 446 | 1160 | 590 | 1800
AGTTGGTTCCTTCCGGTGGGTTTGTGGGCTTGGGGT | 1400 | 763 | 2230 | 1880
CACCTCCTACTTCCCCCCGCTGATAACCACCAACCC | 1700 | 2990 | 1790 | 2830
GCATTGTGCTTCCGCTCGGGGAAAGACCGCTTACGG | 789 | 851 | 911 | 1590
AGGGAGCCCTCCATTTCCTGCCCACATTTGTCACCT | 2360 | 1240 | 2060 | 2260
GAAACAATTTCCTGTACCTCTGTGGTAAAAATGATA | 1040 | 945 | 1650 | 2610
CAGGCTGCTTCCGGCGCGCGGCAGAGCGGTCAGAGC | 990 | – | 1160 | 1700
CTGCTGCCGCGAACAGGAAACCACTACAATCAGGAG | 2840 | 816 | 4530 | 1100
CCGGGACCGGAAGAGGGAGCCGTGGTTGCTGGAACT | 3040 | 744 | 4030 | 1960
GGAACAGGAAGCGGCAGAAATAGCAGCCACCGCGGC | 960 | 819 | 1540 | 1310
CGTGTGGGAGGCCGGAAGTTGCGGCTTCATTACTCG | 20400 | 845 | 51000 | 2710
TTGCACACGTGGGCGGGAAGTGGTTAAGCGGCCTCA | 1020 | 725 | 4280 | 1210
ATTTAGGAGGAAGTTTCCAGTACCACAACCTCACAG | 430 | 868 | 709 | 788
GCGCAAGGATCCGGTTTGTTGTGGTGTGGGGAGGGG | 517 | 814 | 503 | 1070
GCCAGGAGGACTTCCGGGTGGGTGTGGTATCTGCGA | 1320 | 780 | 2540 | 2300
CTCTGCTTCCTGTCTTTGAATGCCTCTGTGGTTTTC | 675 | – | 2540 | 4320
CAAACAGGTTCCGGCCGGACTACAGCGCCCACAATG | 432 | 712 | 460 | 1080
GGTCTCACCGCTCTTCCGCTTGCGGTTTCGGGGGCC | 780 | 2320 | 5370 | 4570
GGAGCGCGCCGGAAACGCGCGGCTGCGGCCCGGGAG | 4280 | 722 | 4330 | 1320
ACCGCCGGAAGTTTCTGCCGCGGCTTTGCGGGGACG | 3320 | 791 | 9610 | 1760

Sequence | ETS1 binding intensity [1] | RUNX1 binding intensity [2] | ETS1 binding intensity [3] | RUNX1 binding intensity [4]
CAGCGGCCGTCGCGGGAAGTGCGGTCGCCGCGGCCA | 500 | 871 | 1120 | 966
GCGCCCCGCTTCCGGGGCCGCCCTAAACCGCGGCCG | 944 | 1520 | 2870 | 3790
CCACGTCCACAAAGGAAACCGCGGCCTGCCCGGGGA | 512 | 1080 | 1390 | 1590
AGCCTGGCCTCGGCAGGATGTGGGTGTAGGTCATGC | 4780 | 732 | 7380 | 999
CCCTGAGCACTTCCCCGTAAGGCTGCGGTGCACGGG | 337 | 871 | 460 | 844
GGTAAAGCAACAGGATGTGGGTGTCTGACTTACAAT | 4330 | 700 | 6760 | 1790
CATGCGTCACCTTCCTGTGTGGTCAGCAGTGCTTGC | 383 | 915 | 468 | 1420
TGAGAAAGCTATTTCCGCCCACAAAGAGGCAAGTCT | 1420 | 763 | 1370 | 1570
TTAGATGTGCCTACATCCTGACCTCAAAAACCTCTG | 561 | – | 767 | 957
AAATATAGTGCTAAAGGAAGTGGTTTTCATGCAACT | 2380 | – | 4140 | 1080
CGTACGCGCACTTCCGGTCTTTGTGGCTTGCAGCTC | 18000 | 853 | 34400 | 2610
CTAGGCCACCGGAAGTCTCCGCAGTGGTTTTGCAAA | 14900 | – | 25800 | 1610
GAACTTCCGGGACCACGTGACGTAGAACCACAACAA | 587 | 815 | 1100 | 1690
TCATATCCGGCAGGAATGGGTTTTGTGGCTTTGTGC | 752 | 1670 | 1400 | 3620
AGGCTTCCTGTTTTATCTCGTGTGTGTGGTGCACCA | 547 | 970 | 565 | 2120
CATCCAGGACGGAAACAGCATCCCCACCGCGGGAGC | 775 | 855 | 852 | 1080
CCCCTGCCCCTTCCTGGAAGGCTGCGGTGTAACACC | 435 | – | 704 | 1780
CTTTGTTGAAAAGGATGTGGTCATCTGATCTTGCTG | 1070 | 864 | 3320 | 2000
AGTAGGATGGGAGGAAGTGGTTTGTAAGAGGAGGAC | 1780 | 769 | 2740 | 1480
AGGAAACCACAAGTTATTCCCTGCAAAGGTCTTGAT | – | 3320 | – | 6430
